In PubChem BioAssay AID1159580 (chemical genetic matrix, 2015):
In all, about 5,500 compounds went through this assay and about 2,000 (36%) were called active. Inconclusive results (about 18%) are left out. No stated cut-off is given here; in the data, active means normalized growth mostly below about 0.91 (no sharp cut-off); inconclusive means no clear call, values can overlap the other calls; inactive means mostly above about 0.92. The list shows a part of the results.

Assay: chemical genetic growth profiling, strain panel (AID 1159580);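 further: tested at 20 µM; growth read once vehicle control cultures reached saturation at 30 °C; 1 = growth at the plate median or of vehicle wells; lower values mean less growth of the strain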
Conditions: growth OD

Measured: normalized growth

CC(=O)C1=C(O)C2C3c4c[nH]c5cccc(c45)CC3C(C)(C)N2C1=O (stereo unspecified)
inactive: S. cerevisiae deletion strains, locus YAL013W, strain DEP1, hits give low values 0.994 | S. cerevisiae deletion strains, locus YBR021W, strain FUR4, hits give low values 0.983 | S. cerevisiae deletion strains, locus YBR229C, strain ROT2, hits give low values 0.997 | S. cerevisiae deletion strains, locus YCL029C, strain bik1, hits give low values 1 | S. cerevisiae deletion strains, locus YDL035C, strain GPR1, hits give low values 1.01 | S. cerevisiae deletion strains, locus YDL074C, strain BRE1, hits give low values 1.01 | S. cerevisiae deletion strains, locus YDL101C, strain DUN1, hits give low values 1.01 | S. cerevisiae deletion strains, locus YDL134C, strain PPH21, hits give low values 1 | S. cerevisiae deletion strains, locus YDL185W, strain tfp1, hits give low values 0.995 | S. cerevisiae deletion strains, locus YDL192W, strain arf1, hits give low values 1 | S. cerevisiae deletion strains, locus YDR101C, strain arx1, hits give low values 0.995 | S. cerevisiae deletion strains, locus YDR150W, strain NUM1, hits give low values 1.01 | S. cerevisiae deletion strains, locus YDR162C, strain NBP2, hits give low values 0.993 | S. cerevisiae deletion strains, locus YDR318W, strain mcm21, hits give low values 1.01 | S. cerevisiae deletion strains, locus YDR388W, hits give low values 1 | S. cerevisiae deletion strains, locus YDR502C, strain sam2, hits give low values 1.01 | S. cerevisiae deletion strains, locus YEL061C, strain CIN8, hits give low values 0.989 | S. cerevisiae deletion strains, locus YER110C, hits give low values 1.01 | S. cerevisiae deletion strains, locus YER155C, strain BEM2, hits give low values 1 | S. cerevisiae deletion strains, locus YER167W, strain BCK2, hits give low values 1.01 | S. cerevisiae deletion strains, locus YGL078C, strain dbp3, hits give low values 1 | S. cerevisiae deletion strains, locus YGL086W, strain mad1, hits give low values 1.01 | S. cerevisiae deletion strains, locus YGL248W, strain PDE1, hits give low values 0.997 | S. cerevisiae deletion strains, locus YGR078C, strain PAC10, hits give low values 0.975 | S. cerevisiae deletion strains, locus YGR135W, strain pre9, hits give low values 0.993 | S. cerevisiae deletion strains, locus YGR229C, strain SMI1, hits give low values 0.971 | S. cerevisiae deletion strains, locus YGR252W, strain gcn5, hits give low values 1.04 | S. cerevisiae deletion strains, locus YHR030C, strain SLT2, hits give low values 1.01 | S. cerevisiae deletion strains, locus YHR079C, strain IRE1 (second series), hits give low values 1.02 | S. cerevisiae deletion strains, locus YHR094C, strain hxt1, hits give low values 1 | S. cerevisiae deletion strains, locus YHR129C, strain ARP1, hits give low values 1 | S. cerevisiae deletion strains, locus YHR200W, strain rpn10, hits give low values 1.01 | S. cerevisiae deletion strains, locus YIL066C, strain RNR3, hits give low values 1.04 | S. cerevisiae deletion strains, locus YIL073C, strain SPO22, hits give low values 1.07 | S. cerevisiae deletion strains, locus YIL125W, strain kgd1, hits give low values 1 | S. cerevisiae deletion strains, locus YIR030C, strain dcg1, hits give low values 1 | S. cerevisiae deletion strains, locus YJL095W, strain BCK1, hits give low values 1 | S. cerevisiae deletion strains, locus YJL134W, strain LCB3, hits give low values 1.01 | S. cerevisiae deletion strains, locus YJL168C, strain set2, hits give low values 1.01 | S. cerevisiae deletion strains, locus YJL187C, strain SWE1 (second series), hits give low values 1.01 | S. cerevisiae deletion strains, locus YJR043C, strain POL32, hits give low values 1.01 | S. cerevisiae deletion strains, locus YJR075W, strain HOC1, hits give low values 1 | S. cerevisiae deletion strains, locus YKL009W, strain mrt4, hits give low values 1.03 | S. cerevisiae deletion strains, locus YKL068W, hits give low values 1 | S. cerevisiae deletion strains, locus YKL085W, strain MDH1 (second series), hits give low values 0.994 | S. cerevisiae deletion strains, locus YKL085W, strain MDH1, hits give low values 0.994 | S. cerevisiae deletion strains, locus YKL190W, strain CNB1, hits give low values 0.99 | S. cerevisiae deletion strains, locus YKR001C, strain vps1, hits give low values 1 | S. cerevisiae deletion strains, locus YLR039C, strain RIC1, hits give low values 0.979 | S. cerevisiae deletion strains, locus YLR058C, strain SHM2, hits give low values 1 | S. cerevisiae deletion strains, locus YLR102C, strain apc9, hits give low values 1.01 | S. cerevisiae deletion strains, locus YLR262C, strain YPT6, hits give low values 0.97 | S. cerevisiae deletion strains, locus YLR268W, strain sec22, hits give low values 0.995 | S. cerevisiae deletion strains, locus YLR330W, strain CHS5, hits give low values 0.992 | S. cerevisiae deletion strains, locus YLR342W, strain FKS1 (second series), hits give low values 1.02 | S. cerevisiae deletion strains, locus YLR371W, strain rom2, hits give low values 1.01 | S. cerevisiae deletion strains, locus YLR418C, strain cdc73, hits give low values 0.99 | S. cerevisiae deletion strains, locus YML016C, strain PPZ1, hits give low values 1 | S. cerevisiae deletion strains, locus YML032C, strain rad52, hits give low values 1.01 | S. cerevisiae deletion strains, locus YML124C, strain tub3, hits give low values 1 | S. cerevisiae deletion strains, locus YMR078C, strain ctf18, hits give low values 1 | S. cerevisiae deletion strains, locus YMR223W, strain ubp8, hits give low values 1.03 | S. cerevisiae deletion strains, locus YMR263W, strain SAP30, hits give low values 1.01 | S. cerevisiae deletion strains, locus YMR307W, strain GAS1, hits give low values 1.08 | S. cerevisiae deletion strains, locus YNL067W, strain RPL9B, hits give low values 1 | S. cerevisiae deletion strains, locus YNL128W, strain TEP1, hits give low values 0.998 | S. cerevisiae deletion strains, locus YNL153C, strain GIM3, hits give low values 0.999 | S. cerevisiae deletion strains, locus YNL233W, strain BNI4, hits give low values 1.01 | S. cerevisiae deletion strains, locus YNL250W, strain rad50, hits give low values 1.01 | S. cerevisiae deletion strains, locus YNL271C, strain bni1, hits give low values 1.01 | S. cerevisiae deletion strains, locus YNL298W, strain CLA4, hits give low values 0.998 | S. cerevisiae deletion strains, locus YNL307C, strain MCK1, hits give low values 1.02 | S. cerevisiae deletion strains, locus YNL322C, strain KRE1, hits give low values 1 | S. cerevisiae deletion strains, locus YNR052C, strain pop2, hits give low values 1.01 | S. cerevisiae deletion strains, locus YOL006C, strain TOP1, hits give low values 1.06 | S. cerevisiae deletion strains, locus YOL012C, strain htz1 0.841 | S. cerevisiae deletion strains, locus YOL147C, strain pex11, hits give low values 1.01 | S. cerevisiae deletion strains, locus YOR061W, strain CKA2, hits give low values 1 | S. cerevisiae deletion strains, locus YOR069W, strain VPS5, hits give low values 0.993 | S. cerevisiae deletion strains, locus YOR136W, strain idh2, hits give low values 1.01 | S. cerevisiae deletion strains, locus YOR144C, strain elg1, hits give low values 1 | S. cerevisiae deletion strains, locus YOR184W, strain ser1, hits give low values 1.03 | S. cerevisiae deletion strains, locus YOR316C, strain cot1, hits give low values 1 | S. cerevisiae deletion strains, locus YPL055C, strain LGE1, hits give low values 0.976 | S. cerevisiae deletion strains, locus YPL241C, strain CIN2, hits give low values 1.05 | S. cerevisiae deletion strains, locus YPR119W, strain clb2, hits give low values 1 | S. cerevisiae deletion strains, locus YPR141C, strain kar3, hits give low values 1 | S. cerevisiae deletion strains, locus YPR163C, strain tif3, hits give low values 1 | S. cerevisiae deletion strains, locus YPR167C, strain met16, hits give low values 1.01 | S. cerevisiae deletion strains, strain wtn01, hits give low values 0.995 | S. cerevisiae strains, strain wild type, hits give low values 0.971
